Results on 40 compounds are retold here after PubChem BioAssay (NCI).

Compounds without any hit were thinned out: in the full panel of roughly 79,000, 15% have a hit. Active and inactive are the calls of the source. Rule as the data show it: active = growth inhibition above about 70%; inactive = the rest.

A short description of the first test: NCI Yeast Anticancer Drug Screen. Data for the cln2 rad14 strain (AID 165).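 Also: 0% = growth equal to vehicle treated cultures.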 Particulars: S. cerevisiae cln2 rad14 strain, at 50.0 µM, hits give high values. Summed up:
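Growth of compound-exposed yeast (cln2 rad14 genotype) measured and expressed as inhibition relative to vehicle.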
As for `COc1cc(C(C#N)NNc2nc(C)cc(=O)[nH]2)cc(OC)c1OC` (stereo not given), the growth inhibition was -5.35% (inactive).

On to `CCOC(=O)NC(=O)c1cn(CCN2CCN(C(=O)CCCCCCCCCCC(=O)N3CCN(CCn4cc(C(=O)NC(=O)OCC)c(=O)[nH]c4=O)CC3)CC2)c(=O)[nH]c1=O`, for which the growth inhibition was -1.35% (inactive).

In the case of `O=C(O)c1ccc(Cl)c(C(=O)O)c1`, the growth inhibition is 3.15% (inactive).

On to `COc1ccc2nc(N/N=C/C(C)=N/Nc3cc(C)c4cc(OC)ccc4n3)cc(C)c2c1`, for which the growth inhibition was 3.4% (inactive).

For the compound `CC1(C)OC2C(O1)[C@H]1OC(C(Cl)(Cl)Cl)=N[C@H]1C(I)[C@H]2N1C(=O)c2ccccc2C1=O` (stereo not given in full), the growth inhibition was -52.6% (inactive).

As for `COc1cc(C(=O)C(C=O)c2ccccc2)c([N+](=O)[O-])cc1OC` (stereo not given), the growth inhibition is 25.8% (inactive).

With `COC1OC2COC(c3ccccc3)OC2C(N=[N+]=[N-])C1O` (stereo not given), the growth inhibition was -31.2% (inactive).

For the compound `CC(C)CC(O)(CC(C)C)C(CCC(=O)Nc1ccccc1)C(=O)Nc1ccccc1` (stereo not given), the growth inhibition is -52.1% (inactive).

In the case of `CC1=Nc2ccccc2C1(C)C`, the growth inhibition was 21.2% (inactive).

Regarding `Nc1ncnc2c1[nH]c(=S)n2C1OC(CO)C(O)C1O` (stereo not given), the growth inhibition was -12.1% (inactive).

On to `CC(C)(C)OC(=O)Cc1ccc2c(ccn2Cc2ccccc2)c1`, for which the growth inhibition is -22.1% (inactive).

Take `CC(=O)Nc1c(Cl)cc2c(c1Cl)Cc1cc(N(C)C)ccc1-2`: the growth inhibition is 6.25% (inactive).

Take `Cc1ccc(C2(c3ccc(C)cc3)OCC(C)(CBr)CO2)cc1`: the growth inhibition is -8.5% (inactive).

For the compound `COC(=O)N/N=C(\C)CC(=O)Nc1ccc(Cl)cc1`, the growth inhibition is -5.95% (inactive).

On to `CC1C(C)(C)P(=O)(OCCOP2(=O)C(C)(C)C(C)C2(C)C)C1(C)C` (stereo not given), for which the growth inhibition was -9.6% (inactive).

As to `CC(=O)NC(Cc1cccc2ccccc12)C(=O)O` (stereo not given), the growth inhibition is -2% (inactive).

For the compound `c1ccc(N=C2CCCCCC2)cc1`, the growth inhibition is 7.15% (inactive).

Turning to `COc1cc2cc3c4cc(OC)c(OC)cc4cc[n+]3cc2cc1OC`, the growth inhibition is -12.3% (inactive).

Take `CCN(CC)c1ccc2cc(C(=O)Nc3nc(C45CC6CC(CC(C6)C4)C5)cs3)c(=O)oc2c1`: the growth inhibition is -17.6% (inactive).

`O=C(NCCCN1CCCCCC1)C(c1ccccc1)C1CCCCC1` (stereo not given): the growth inhibition was 13.9% (inactive).

Regarding `CC1(C)N=C(N)N=C(N)N1c1ccc(C(F)(F)F)cc1`, the growth inhibition was -0.5% (inactive).

In the case of `CC(Cc1ccccc1)NC(=O)CCCN1C(=O)c2ccccc2C1=O` (stereo not given), the growth inhibition was -37.8% (inactive).

`CCSc1nc(C)nc2c1cnn2-c1ccccc1`: the growth inhibition is -35.6% (inactive).

`CC1(C)OC[C@@H](O)[C@H](Br)CO1`: the growth inhibition was -3.95% (inactive).

With `COc1ccc2cc3n(cc-2c1=O)CCc1cc2c(cc1-3)OCO2`, the growth inhibition was -14.4% (inactive).

With `N#CCCCN1CCOCC1`, the growth inhibition is 15.7% (inactive).

For `CC(=O)C1(C)CCC2C3CCC4=CC(=O)CCC4=C3CCC21C` (stereo not given), the growth inhibition is 9.9% (inactive).

For `CC(C)(C)/[N+]([O-])=C/C1(C2(/C=[N+](\[O-])C(C)(C)C)Cc3ccccc3C2=O)Cc2ccccc2C1=O` (stereo not given), the growth inhibition is 15.6% (inactive).

Turning to `COC(=O)/C=C/C(=N/N(C)c1ccccc1)c1ccccc1`, the growth inhibition was -49% (inactive).

`NCCC(=O)NCCSSCCNC(=O)CCN`: the growth inhibition is -16.8% (inactive).

In the case of `O=C(NCCCNCCCCNCCCNC(=O)C(F)(F)F)C(F)(F)F`, the growth inhibition was -8.45% (inactive).

For `O=C(CCC(=O)Nc1cc(Cl)ccc1Cl)CC(=O)c1ccc(Cl)cc1`, the growth inhibition is 11% (inactive).

For `S=C1NC(/C=C/c2ccccc2)Nc2ccccc21` (stereo not given), the growth inhibition was 81.8% (active).

With `O=C(Nc1cc(Br)c2cccc3c2c1CC3)c1ccccc1`, the growth inhibition was -5.25% (inactive).

`CN(C)CC(c1ccccc1)C(O)(c1ccccc1)c1ccccc1` (stereo not given): the growth inhibition was -45.9% (inactive).

For the compound `Clc1ccccc1CSc1cc(SCc2ccccc2Cl)nc(SCc2ccccc2Cl)n1`, the growth inhibition is 23.3% (inactive).

In the case of `CC(C)=CCC(C)C`, the growth inhibition is 7.9% (inactive).

As to `CCC(=O)NC1CCCCC1`, the growth inhibition was -15.3% (inactive).

As to `O=C(c1ccccc1)C(c1ccccc1)N(CCO)CCO` (stereo not given), the growth inhibition is -13.4% (inactive).

For the compound `O=c1[nH]c2ccccc2c(N=Cc2ccccc2)c1-c1ccccc1`, the growth inhibition was -26.8% (inactive).

The nature of a further test: NCI Yeast Anticancer Drug Screen. Data for the bub3 strain (AID 167). Particulars: S. cerevisiae bub3 mutant strain, at 50.0 µM, hits give high values. Summed up: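 Inhibition values come from growth of compound-treated mutant yeast normalised to vehicle-treated controls.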
In the case of `COc1cc(C(C#N)NNc2nc(C)cc(=O)[nH]2)cc(OC)c1OC` (stereo not given), the growth inhibition was -23.9% (inactive).

As to `CCOC(=O)NC(=O)c1cn(CCN2CCN(C(=O)CCCCCCCCCCC(=O)N3CCN(CCn4cc(C(=O)NC(=O)OCC)c(=O)[nH]c4=O)CC3)CC2)c(=O)[nH]c1=O`, the growth inhibition is -3.45% (inactive).

For the compound `O=C(O)c1ccc(Cl)c(C(=O)O)c1`, the growth inhibition is -11.7% (inactive).

Consider `COc1ccc2nc(N/N=C/C(C)=N/Nc3cc(C)c4cc(OC)ccc4n3)cc(C)c2c1`, for which the growth inhibition is 0.15% (inactive).

Take `CC1(C)OC2C(O1)[C@H]1OC(C(Cl)(Cl)Cl)=N[C@H]1C(I)[C@H]2N1C(=O)c2ccccc2C1=O` (stereo not given in full): the growth inhibition is -5.9% (inactive).

With `COc1cc(C(=O)C(C=O)c2ccccc2)c([N+](=O)[O-])cc1OC` (stereo not given), the growth inhibition is 43% (inactive).

Regarding `COC1OC2COC(c3ccccc3)OC2C(N=[N+]=[N-])C1O` (stereo not given), the growth inhibition was -7.45% (inactive).

As for `CC(C)CC(O)(CC(C)C)C(CCC(=O)Nc1ccccc1)C(=O)Nc1ccccc1` (stereo not given), the growth inhibition was -8.5% (inactive).

Consider `CC1=Nc2ccccc2C1(C)C`, for which the growth inhibition was 4.55% (inactive).

Turning to `Nc1ncnc2c1[nH]c(=S)n2C1OC(CO)C(O)C1O` (stereo not given), the growth inhibition was 4% (inactive).

As to `CC(C)(C)OC(=O)Cc1ccc2c(ccn2Cc2ccccc2)c1`, the growth inhibition was 4.65% (inactive).

On to `CC(=O)Nc1c(Cl)cc2c(c1Cl)Cc1cc(N(C)C)ccc1-2`, for which the growth inhibition was 1.75% (inactive).

On to `Cc1ccc(C2(c3ccc(C)cc3)OCC(C)(CBr)CO2)cc1`, for which the growth inhibition was 1.6% (inactive).

With `COC(=O)N/N=C(\C)CC(=O)Nc1ccc(Cl)cc1`, the growth inhibition was -27.2% (inactive).

Take `CC1C(C)(C)P(=O)(OCCOP2(=O)C(C)(C)C(C)C2(C)C)C1(C)C` (stereo not given): the growth inhibition was 3.75% (inactive).

As to `CC(=O)NC(Cc1cccc2ccccc12)C(=O)O` (stereo not given), the growth inhibition was 2.6% (inactive).

For `c1ccc(N=C2CCCCCC2)cc1`, the growth inhibition is -9.25% (inactive).

On to `COc1cc2cc3c4cc(OC)c(OC)cc4cc[n+]3cc2cc1OC`, for which the growth inhibition was -15.8% (inactive).

For `CCN(CC)c1ccc2cc(C(=O)Nc3nc(C45CC6CC(CC(C6)C4)C5)cs3)c(=O)oc2c1`, the growth inhibition is -13.9% (inactive).

As to `O=C(NCCCN1CCCCCC1)C(c1ccccc1)C1CCCCC1` (stereo not given), the growth inhibition is 14.6% (inactive).

In the case of `CC1(C)N=C(N)N=C(N)N1c1ccc(C(F)(F)F)cc1`, the growth inhibition was 49% (inactive).

As to `CC(Cc1ccccc1)NC(=O)CCCN1C(=O)c2ccccc2C1=O` (stereo not given), the growth inhibition is 6.4% (inactive).

As for `CCSc1nc(C)nc2c1cnn2-c1ccccc1`, the growth inhibition is -13.8% (inactive).

As for `CC1(C)OC[C@@H](O)[C@H](Br)CO1`, the growth inhibition is -32.9% (inactive).

Take `COc1ccc2cc3n(cc-2c1=O)CCc1cc2c(cc1-3)OCO2`: the growth inhibition was -6.65% (inactive).

As to `N#CCCCN1CCOCC1`, the growth inhibition is 0% (inactive).

On to `CC(=O)C1(C)CCC2C3CCC4=CC(=O)CCC4=C3CCC21C` (stereo not given), for which the growth inhibition was 34% (inactive).

With `CC(C)(C)/[N+]([O-])=C/C1(C2(/C=[N+](\[O-])C(C)(C)C)Cc3ccccc3C2=O)Cc2ccccc2C1=O` (stereo not given), the growth inhibition was 7.15% (inactive).

Regarding `COC(=O)/C=C/C(=N/N(C)c1ccccc1)c1ccccc1`, the growth inhibition is 11% (inactive).

Take `NCCC(=O)NCCSSCCNC(=O)CCN`: the growth inhibition was 6.8% (inactive).

For the compound `O=C(NCCCNCCCCNCCCNC(=O)C(F)(F)F)C(F)(F)F`, the growth inhibition is 4.25% (inactive).

For the compound `O=C(CCC(=O)Nc1cc(Cl)ccc1Cl)CC(=O)c1ccc(Cl)cc1`, the growth inhibition was -1.65% (inactive).

Take `S=C1NC(/C=C/c2ccccc2)Nc2ccccc21` (stereo not given): the growth inhibition is 27.6% (inactive).

For `O=C(Nc1cc(Br)c2cccc3c2c1CC3)c1ccccc1`, the growth inhibition was 14.3% (inactive).

Regarding `CN(C)CC(c1ccccc1)C(O)(c1ccccc1)c1ccccc1` (stereo not given), the growth inhibition is -18% (inactive).

In the case of `Clc1ccccc1CSc1cc(SCc2ccccc2Cl)nc(SCc2ccccc2Cl)n1`, the growth inhibition was -7.3% (inactive).

For `CC(C)=CCC(C)C`, the growth inhibition is -12.6% (inactive).

With `CCC(=O)NC1CCCCC1`, the growth inhibition was -13.9% (inactive).

Turning to `O=C(c1ccccc1)C(c1ccccc1)N(CCO)CCO` (stereo not given), the growth inhibition is 20.6% (inactive).

For `O=c1[nH]c2ccccc2c(N=Cc2ccccc2)c1-c1ccccc1`, the growth inhibition is -12.1% (inactive).
